# Assay results: PubChem BioAssay AID1851 (National Center for Advancing Translational Sciences (NCATS), 2009)
# Out of some 16,000 compounds screened, about 4,000 (25%) were called active. Inconclusive results (about 26%) are left out. Calls follow the shape of the dose curve; as a rule, active = well fitted curve in the direction sought with a large enough effect; inconclusive = small, poorly fitted or top-dose-only effect, or effect the other way; inactive = no such curve, though single readings can be large or run the other way. A selection follows.
# Molecular target: Cytochrome P450 2C9 (Homo sapiens) (UniProt P11712)
# Experiment: Cytochrome panel assay with activity outcomes
# Details: recombinant CYP, pro-luciferin dealkylation, luminescence, p450-cyp2c9; series mostly up to 57.1 µM; activity, negative = inhibition: at the top concentration
# % is scaled to controls: 0 for no effect and ±100 for the full control effect.
# Sequence of Cytochrome P450 2C9 (Homo sapiens) (P11712 whole entry, looked up): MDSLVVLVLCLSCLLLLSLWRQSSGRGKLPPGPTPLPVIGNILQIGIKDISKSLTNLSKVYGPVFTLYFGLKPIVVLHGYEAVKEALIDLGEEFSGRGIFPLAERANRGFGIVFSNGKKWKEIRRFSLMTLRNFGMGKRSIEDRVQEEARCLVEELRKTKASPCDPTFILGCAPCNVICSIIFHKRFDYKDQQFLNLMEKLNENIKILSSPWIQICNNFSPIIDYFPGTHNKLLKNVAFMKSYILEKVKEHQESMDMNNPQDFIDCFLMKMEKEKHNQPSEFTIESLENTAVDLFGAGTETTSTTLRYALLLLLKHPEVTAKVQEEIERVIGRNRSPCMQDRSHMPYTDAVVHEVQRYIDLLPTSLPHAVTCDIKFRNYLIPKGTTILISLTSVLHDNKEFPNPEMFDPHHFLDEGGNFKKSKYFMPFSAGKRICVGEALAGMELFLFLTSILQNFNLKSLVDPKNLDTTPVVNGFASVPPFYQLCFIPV
Structure (SMILES),"activity, negative = inhibition",AC50
C=C(C)[C@H]1CN[C@H](C(=O)O)[C@@H]1CC(=O)O,13.2% (inactive),–
c1ccc(N2CCCC3(CCNCC3)C2)cc1,-19.3% (inactive),–
N[C@@H](Cn1oc(=O)[nH]c1=O)C(=O)O,-4.2% (inactive),–
O=C(Nc1ccccc1)N1CCCC2(CCN(C(=O)Oc3ccccc3)CC2)C1,-17.9% (inactive),–
COc1ccc(C2SCC(=O)Nc3c2c(C)nn3-c2ccccc2)cc1OC (configuration not stated),–,10 µM (active)
CCCC(CCC)C(=O)O,-9.81% (inactive),–
CN1[C@@H]2CC[C@H]1CC(NC(=O)c1nn(C)c3ccccc13)C2 (some centres not stated),-3.75% (inactive),–
O=c1c2ccccc2nc(N2CCCC2)n1-c1ccc(Cl)cc1,–,14.1 µM (active)
COc1ccc(C(=O)O[C@H]2CC[C@@]3(C)[C@H]4CC[C@H]5[C@]3(C[C@]3(O)[C@H]6CN7C[C@H](C)CC[C@H]7[C@](C)(O)[C@]6(O)[C@H](O)C[C@]53O)O[C@]24O)cc1OC,-11.3% [at 11.4 µM] (inactive),–
CC(C)(C)NC[C@H](O)c1ccccc1Cl,11.1% (inactive),–
C=C(C)c1ccccc1 (tested in a mixture with another compound),-0.349% [at 11.4 µM] (inactive),–
CCOC(=O)c1c(NC(=O)C(c2ccccc2)c2ccccc2)sc2c1C1CCN2CC1,–,1.58 µM (active)
CC(C)CNCCc1ccccn1,-0.994% [at 11.4 µM] (inactive),–
CCOP(=O)(OCC)C(NC(C)=O)C(Cl)(Cl)Cl (configuration not stated),-14% (inactive),–
CC[C@]1(c2cccc(O)c2)CCCCN(C)C1,5.89% [at 25.6 µM] (inactive),–
CCOC(=O)[C@@H]1[C@@H]2c3ccccc3-c3ccccc3[C@H]2C[C@H]1O,29.6% [at 11.4 µM] (inactive),–
CCN1C[C@@]2(COC)CC[C@H](O)[C@@]34[C@@H]2C[C@@H]([C@@H]13)[C@]1(O)C[C@@H](OC)C2C[C@H]4[C@H]1[C@H]2OC(C)=O,-9.7% [at 25.6 µM] (inactive),–
O=c1[nH]c(=O)n(CCc2ccc(F)cc2)c(O)c1C=NCCCN1CCOCC1,inactive,–
C[C@@]12CC[C@H]3[C@@H](CCC4=C(O)C(=O)CC[C@]43C)[C@H]1CCC2=O,8.16% (inactive),–
CCCCCCCCC(=O)NCc1ccc(O)c(OC)c1,–,3.16 µM (active)
CCCCn1c(O)c(C(CC)=NCc2ccc(F)cc2)c(=O)[nH]c1=O,–,3.55 µM (active)
C=C[C@@H]1CN2CC[C@H]1C[C@H]2[C@H](O)c1ccnc2ccccc12,-2.06% [at 11.4 µM] (inactive),–

Structure (SMILES),"activity, negative = inhibition",AC50
C[C@@]12CC[C@H]3[C@@H](CC=C4C[C@H](OS(=O)(=O)O)CC[C@]43C)[C@H]1CCC2=O,-9.77% (inactive),–
COc1ccccc1CN1CC[C@@]2(CCCN(C(=O)Oc3ccccc3)C2)C1,-9.71% (inactive),–
c1cc(CN2CCCC3(CCNCC3)C2)ccn1,-28.9% (inactive),–
O=C(COc1ccc2ccccc2c1)N1CCN(CC2CC3C=CC2C3)CC1 (configuration not stated),–,17.8 µM (active)
CCC1C(=O)OCC1Cc1cncn1C (configuration not stated),–,15.8 µM (active)
Cc1cc(C)nc(NC2=NCCS2)n1,-12.5% (inactive),–
NS(=O)(=O)C[C-]1C=C[CH]([Sb-]([Cl])([Cl])([Cl])([Cl])[Cl])C=C1.c1ccncc1 (configuration not stated),2.33% [at 11.4 µM] (inactive),–
C[C@H]1CC[C@@]2(NC1)O[C@@H]1C[C@H]3[C@@H]4CC[C@@H]5C[C@@H](O)CC[C@@]5(C)[C@@H]4CC[C@]3(C)[C@@H]1[C@@H]2C,-6.95% [at 25.6 µM] (inactive),–
CS(=O)(=O)N1CCC2(CC1)CN(Cc1ccncc1)C2,–,39.8 µM (active)
O=C1CCCN1CC#CCN1CCCC1,–,2 µM (active)
O=C(C[n+]1ccc2ccccc2c1)c1ccc2ccc3ccccc3c2c1,16.4% [at 11.4 µM] (inactive),–
O=C(c1cc2cc3ccc(Cl)cc3nc2o1)N1CCC2(CC1)OCCO2,-14.2% (inactive),–
CN(C)c1ccc(NC(=O)CN2C(=O)CN=C(c3ccccc3)c3ccccc32)cc1,-4.06% (inactive),–
COC(=O)c1cc2c(cn1)[nH]c1ccccc12,15% (inactive),–
N[C@H](Cn1ccc(=O)[nH]c1=O)C(=O)O,-9.73% (inactive),–
CC(C)C(=O)N1C2CCC1CC(O)(c1ccc(F)cc1)C2 (configuration not stated),-8.36% (inactive),–
CC(C)c1c(CN(C)[C@@H](C)Cc2ccccc2)n(C)n(-c2ccccc2)c1=O,–,7.94 µM (active)
CN1C(=O)C(=Cc2ccccc2Oc2ccc(Cl)c(F)c2)C(=O)N(C)C1=O,–,6.31 µM (active)
CN1C2CCC1CC(OC(=O)c1ccc(Cl)cc1)C2 (configuration not stated),0.397% (inactive),–
CC[N@+]1(C)CCC[C@@H](OC(=O)C(O)(c2ccccc2)c2ccccc2)C1,-7.68% [at 25.6 µM] (inactive),–
C[N+]1(C)CCO[C@@](O)(c2ccc(-c3ccc([C@]4(O)C[N+](C)(C)CCO4)cc3)cc2)C1,-5.58% (inactive),–
CN=C(NC#N)NCCSCc1nc[nH]c1C,-1.35% (inactive),–

Structure (SMILES),"activity, negative = inhibition",AC50
COC(=O)[C@@H]1[C@@H](O)[C@@]2(O)c3c(OC)cc(OC)cc3O[C@@]2(c2ccc(OC)cc2)[C@H]1c1ccccc1,-21.1% [at 11.4 µM] (inactive),–
CC[C@]1([C@H]2O[C@@H]([C@@H]3O[C@](O)(CO)[C@@H](C)C[C@H]3C)C[C@H]2C)CC[C@@H]([C@]2(C)CC[C@@]3(C[C@@H](O)[C@@H](C)[C@@H]([C@H](C)[C@H](OC)[C@H](C)C(=O)O)O3)O2)O1,2.5% [at 25.6 µM] (inactive),–
C=C1[C@@H]2CC[C@H]3[C@@]4(C)C[C@@H](O[C@@H]5O[C@H](CO)[C@H](OS(=O)(=O)O)[C@@H](OS(=O)(=O)O)[C@@H]5OC(=O)CC(C)C)C[C@@H](C(=O)O)[C@H]4CC[C@@]3(C2)[C@H]1O,7.32% [at 25.6 µM] (inactive),–
CCCCc1nc2ccccc2c(=O)n1-c1ccc(Cl)cc1[N+](=O)[O-],-8.02% (inactive),–
O=C(Oc1ccccc1)N1CCC2(CCCN(Cc3nccs3)C2)CC1,-16.6% (inactive),–
O=[As](O)(O)c1ccc(NCc2ccccc2)cc1,-7.26% [at 11.4 µM] (inactive),–
CC(=O)OCC1=C(C(=O)O)N2C(=O)[C@@H](N)[C@@H]2SC1,13% [at 25.6 µM] (inactive),–
COc1ccc(CNC(=O)/C=C\c2ccc3[nH]cc(CCN(C)C)c3c2)cc1,12.7% (inactive),–
O=C(Oc1ccc(S(=O)(=O)F)cc1F)c1ccccc1Cl,-12.2% [at 11.4 µM] (inactive),–
COc1ccc2c(c1)CCC1[C@@H]2CCC2(C)[C@@H](NCCCCCCN3C(=O)C=CC3=O)CC[C@@H]12 (some centres not stated),5.58% (inactive),–
C=CCO[C@@H](Cn1ccnc1)c1ccc(Cl)cc1Cl,–,0.1 µM (active)
C[C@]1(O)CC[C@H]2[C@@H]3[C@@H](O)CC4=CC(=O)CC[C@@]4(C)[C@H]3CC[C@]21C,14% [at 11.4 µM] (inactive),–
O=[N+]([O-])c1ccc2nc(N3CCNCC3)ccc2c1,-10.6% (inactive),–
COc1cc2c(cc1O)[C@H]1Cc3ccc(OC)c(O)c3CN1CC2,-28.6% [at 25.6 µM] (inactive),–
CC(C)C[C@H](NP(=O)(O)O[C@@H]1O[C@@H](C)[C@@H](O)[C@@H](O)[C@H]1O)C(=O)N[C@@H](Cc1c[nH]c2ccccc12)C(=O)O,6.69% (inactive),–
CNCCc1c[nH]c2ccc(O)cc12,inactive,–
CNC(=O)OCC[N+](C)(C)C,5.87% (inactive),–
COC(=O)[C@H]1C(=O)c2ccccc2O[C@@](C(=O)OC)(c2ccccc2)[C@@H]1c1ccccc1,-6.83% [at 11.4 µM] (inactive),–
CCC[C@@](C)(COC(N)=O)COC(=O)NC(C)C,-11.5% [at 25.6 µM] (inactive),–
O=C(Nc1ccc(Cl)cc1)Nc1nccs1,–,17.8 µM (active)
CN1C(=O)COc2c(C(=O)N[C@@H]3CN4CCC3CC4)cc(Cl)cc21,inactive,–
N#CCCCC[N+]12CN3CN(CN(C3)C1)C2,6.4% [at 11.4 µM] (inactive),–

Structure (SMILES),"activity, negative = inhibition",AC50
CC(=O)N1CC[N+](C)(C)CC1,3.49% (inactive),–
CC1(C)[C@@H]2CC[C@]1(C)CN(CCC[N+](C)(C)C)C2,1.62% [at 11.4 µM] (inactive),–
Clc1ccc(C2=CCC[C@H]3CC[C@@H]2N3)cn1,24.7% (inactive),–
CCN(CC)CCO[C@H]1CC[C@@]2(C)C(=CC[C@@H]3[C@H]2CC[C@]2(C)C(=O)CC[C@H]32)C1,-1.59% (inactive),–
Cc1ccc(S(=O)ON2CCC(C(=O)O)(c3ccccc3)CC2)cc1 (configuration not stated),4.74% [at 11.4 µM] (inactive),–
CCCCn1c(N)c(C(=O)NCc2cccs2)c2nc3ccccc3nc21,–,14.1 µM (active)
C[N+]1(C)C2CC[C@H]1CC(OC(=O)[C@@H](CO)c1ccccc1)C2 (some centres not stated),8.36% [at 11.4 µM] (inactive),–
NC(N)=Nc1ccc2[nH]c3c(c2c1)C[C@]1(O)[C@@H]2Cc4ccc(O)c5c4[C@]1(CCN2CC1CC1)[C@@H]3O5,inactive,–
CN(C)CCCc1c[nH]c2ccccc12,-1.95% [at 11.4 µM] (inactive),–
CCN1C[C@]2(COC)CC[C@H](O)[C@@]34[C@@H]5C[C@H]6[C@@H](OC)[C@H]5[C@](O)(C[C@@H]6OC)[C@@](O)([C@@H](OC)[C@H]23)[C@@H]14,-3.36% [at 25.6 µM] (inactive),–
COc1c2c(cc3c1OCO3)CCN(C)C2,20.3% [at 25.6 µM] (inactive),–
O=C(C[C@H](c1ccccc1)c1c(O)c2ccccc2oc1=O)c1ccccc1,–,0.631 µM (active)
Oc1ccc2c3c1O[C@H]1c4[nH]c5ccccc5c4C[C@]4(O)[C@H](C2)N(CC2CC2)CC[C@@]314,–,25.1 µM (active)
O=C(O)[C@H]1C[C@@H]1[C@H](NP(=O)(c1ccccc1)c1ccccc1)c1ccccc1,inactive,–
Cc1c([C@@H](C)[C@H]2NC[C@H](C)C[C@@H]2O)ccc2c1C[C@@H]1[C@H]2CC=C2C[C@@H](O)CC[C@@]21C,2.85% [at 11.4 µM] (inactive),–
O=c1[nH]oc2c1CCNC2,inactive,–
Cc1ccc(S(=O)(=O)N[C@@H](CCCCN)C(=O)CCl)cc1,-3.85% (inactive),–
N#Cc1ccc(CN2CC[C@@]3(CCCNC3)C2)cc1,-13.8% (inactive),–
COC1=C(C)C(=O)c2c(c(COC(N)=O)c3n2C[C@@H]2[C@@H]3N2C)C1=O (some centres not stated),-23.6% [at 11.4 µM] (inactive),–
c1cc2cc(c1)C[n+]1ccc(c3ccccc31)NCc1ccc(cc1)CNc1cc[n+](c3ccccc13)C2,–,2.51 µM (active)
CCCn1c(C)c(C(=O)c2ccc3ccccc3c2)c2ccccc21,inactive,–
